Most compounds without a hit are left out; they make up all but 2.9% or so of the library.
HGIII-sPLA2 inh – human group III sPLA2 inhibitors, primary screen, biochemical, QFRET, BODIPY PC-A2 liposome substrate; Group 3 secretory phospholipase A2 (Homo sapiens), Q9NZ20; QFRET BODIPY PC-A2 liposome hydrolysis, fluorescence; inhibition, % at 12.2 µM; 370,000 compounds, 0.56% hits; AID 743126, 2013;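 active = inhibition above mean plus 3 SD of compounds lying within the high and low control bounds, cut at about 19% in these data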;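 note: 0% = median of test compound wells and 100% = no enzyme DMSO wells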
H9c2 protect – cardioprotection against H2O2-induced cell death, primary screen, uHTS, H9c2 cells, ATPLite luminescence; H9c2 cardiomyocytes, H2O2 injury protection, 2 h; 360,000 compounds, 0.63% hits; AID 588492, 2011; protection from H2O2 cell death, % at 20 µM;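 active = compounds giving at least 50% protection of heart cells from peroxide-induced death in the single-dose screen, raw or plate-pattern-corrected value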;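 note: 0% = DMSO wells with peroxide and 100% = DMSO wells without peroxide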
DAGLB inhibitor – DAGLB lipase inhibitors, primary screen, biochemical, fluorescence, HTS; 340,000 compounds, 0.059% hits; inhibition, % at 5.17 µM; HEK293T DAGLB membrane lysate, EnzChek fluorogenic substrate; in the data active = inhibition above about 34%;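 note: 0% = enzyme with vehicle and 100% = wells lacking enzyme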
Myeloid diff MLP – induction of myeloid progenitor differentiation, primary screen, cell-based, flow cytometry, MLPCN library; ER-HoxA9 myeloid progenitors, lysozyme-GFP differentiation; calls only at 10 µM; 360,000 compounds, 1% hits; AID 624256, 2012;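 active = normalized GFP-positive differentiation at or above the plate's own cutoff, the solvent-only control mean plus 3 SD; inconclusive = no clear call, values can overlap the other calls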;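 note: cells exposed to compound for four days before flow analysis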
Rtt109 Vps75 – inhibitors of C. albicans Rtt109/Vps75 HAT, primary screen, biochemical, ThioGlo CoA-SH fluorescence, plate reader | purified Rtt109/Vps75, 4 h | AID 540336, 2011 | inhibition, % at 34.9 µM | Histone acetyltransferase RTT109 (Candida albicans (strain SC5314 / ATCC MYA-2876)), … | 330,000 compounds, 0.16% hits;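 active = inhibition of at least 50% in every replicate; inconclusive = best replicate reaches 50% inhibition but some replicates fall short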
ABHD5 PLIN5 PPI – ABHD5-PLIN5 interaction inhibitors, primary screen, cell lysate, split luciferase complementation, luminescence; inhibition, % at 4 µM; 360,000 compounds, 0.78% hits; Split G. princeps luciferase complementation, 4 h;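 active = inhibition above the mean inhibition across every tested compound plus 3 SD, cut at about 22% in these data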;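 note: 0% = DMSO only wells and the 100% control is not disclosed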
Target sequence (Q00G26 whole entry, looked up): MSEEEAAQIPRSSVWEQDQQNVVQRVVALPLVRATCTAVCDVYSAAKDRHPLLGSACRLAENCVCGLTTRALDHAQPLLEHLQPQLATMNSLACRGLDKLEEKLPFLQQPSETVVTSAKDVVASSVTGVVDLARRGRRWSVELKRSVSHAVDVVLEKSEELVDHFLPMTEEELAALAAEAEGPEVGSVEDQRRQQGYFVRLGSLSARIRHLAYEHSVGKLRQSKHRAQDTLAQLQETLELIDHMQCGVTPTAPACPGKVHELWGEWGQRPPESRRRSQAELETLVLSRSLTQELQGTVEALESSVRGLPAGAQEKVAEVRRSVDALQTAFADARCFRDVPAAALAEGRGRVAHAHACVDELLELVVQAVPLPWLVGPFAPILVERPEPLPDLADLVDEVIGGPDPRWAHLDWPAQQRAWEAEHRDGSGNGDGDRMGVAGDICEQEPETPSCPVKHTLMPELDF
Target sequence (Q8WTS1 whole entry, looked up): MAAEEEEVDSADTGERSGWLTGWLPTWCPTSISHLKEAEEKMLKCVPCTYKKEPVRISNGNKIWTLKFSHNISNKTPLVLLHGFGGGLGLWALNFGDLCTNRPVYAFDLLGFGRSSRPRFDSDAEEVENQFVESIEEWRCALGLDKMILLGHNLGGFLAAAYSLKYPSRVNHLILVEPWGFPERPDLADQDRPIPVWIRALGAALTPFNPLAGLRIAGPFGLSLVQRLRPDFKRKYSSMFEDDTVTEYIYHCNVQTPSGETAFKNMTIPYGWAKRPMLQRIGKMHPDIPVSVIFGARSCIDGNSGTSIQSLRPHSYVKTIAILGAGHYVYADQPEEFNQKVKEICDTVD
* marks the source's active call; other numbers are inactive results; i = inactive; ? = inconclusive; nt = not tested or not shown; + = active, no number.

SMILES	HGIII-sPLA2 inh	H9c2 protect	DAGLB inhibitor	Myeloid diff MLP	Rtt109 Vps75	ABHD5 PLIN5 PPI
COc1ccccc1N1CCN(C(=O)c2sc3ncn(CC(=O)N4CCC(C)CC4)c(=O)c3c2C)CC1	-6	3	0	i	0	-2
O=C(c1ccc(Br)cn1)N1CCC(Oc2cccnc2)CC1	1	nt	nt	nt	nt	nt
CN(C)c1ccc(C(C(=O)NC2CCCCC2)N(Cc2ccco2)C(=O)c2snc(C(N)=O)c2N)cc1 (centres undefined)	7	53*	7	i	0	0
Cc1ccc2sc(NNC(=O)C3=COCCO3)nc2c1C	1	10	0	i	59*	2
COc1ccc(C(=S)N2CCN(c3cccc(Cl)c3)CC2)cc1	20*	-5	-23	i	-7	0
CC[n+]1c(/C=C/Nc2ccccc2)oc2ccccc21	-7	-14	-1	+	4	0
O=C(CSc1ncnc2ccccc12)N1CCNC1=O	5	21	-1	i	-20	6
O=c1[nH]c2cc(O)ccc2c2ccccc12	-2	57*	nt	i	nt	-3
CCOc1ccc(N2C(=O)C(Cl)=C(N3CCOCC3)C2=O)cc1	-2	2	1	i	116*	8
CC(=O)Nc1ccc2c(c1)[nH]c(=O)c1ccccc12	-2	75*	1	i	-7	1
CCN(CC)c1ccc(/C=C2\SC(=O)N(C(C)C)C2=O)o1	nt	-16	nt	?	nt	86*
CCCCOc1ccc(C(=O)NC2CCCCN(CCC)C2=O)cc1 (centres undefined)	-3	nt	nt	nt	nt	nt
Cc1nn(CC(=O)O)c(C)c1[N+](=O)[O-]	0	-2	-2	i	-2	-4
CC(C)c1ccc(OCc2cccc(C(=O)N/N=C/c3cccnc3)c2)cc1	-17	-5	-3	+	3	-7
CS(=O)(=O)Nc1ccccc1C(=O)Nc1ccc2c(c1)OCCO2	1	-4	3	+	0	5
Cc1ccc(C)c2[nH]c(=O)c(CN(Cc3ccc4c(c3)OCO4)Cc3nnnn3Cc3ccco3)cc12	-8	60*	2	i	6	9
Cc1ccccc1-c1cc2nc(Nc3ccc(F)cc3)n(C)c(=O)c2s1	-13	0	nt	i	nt	-13
Cc1ccc(C(NC(=O)c2ccccc2S(C)(=O)=O)c2ccccc2)cc1 (centres undefined)	2	-2	-3	i	-12	2
Cn1cccc1/C=C1\SC(=S)N(CC(=O)O)C1=O	-11	2	0	i	20	7
C=CCc1cccc(/C=N/NC(=O)CCC(=O)Nc2ccc(C)cc2)c1O	-3	46	-3	i	-7	0
Cc1ccc(S(=O)(=O)N2CCN(Cc3csc(C)n3)CC2)cc1	-4	-2	2	+	-3	3
COc1ccc(/C=C(/C#N)C(=O)NC2CCCCC2)cc1Br	-5	1	5	i	-12	1
COc1ccccc1NC(=O)c1c(C)cc(=O)oc1C	-3	-1	-2	i	-3	-4
CN(C)CCNc1ncnc2c1sc1nc(-c3ccccc3)c3c(c12)CCCC3	-20	-18	0	+	5	10
O=C(O)C(Cc1ccccc1)N1C(=O)/C(=C/c2ccccc2)SC1=S (centres undefined)	-16	0	8	i	53*	-5
CN(C)CCNc1nc(-c2ccco2)c2c(c1C#N)CC(C)(C)OC2	-2	8	-2	i	-3	-1

From PubChem BioAssay
